High-throughput results from PubChem.
SENP8 block-1: human SENP8 protease inhibitors, primary screen, biochemical, fluorescence, Nedd8 protein substrate, uHTS; recombinant SENP8; inhibition, % at 20 µM; 0.64% of 360,000 active; AID 602440, 2012; in the data active means inhibition mostly above about 40%, no sharp cut-off; inactive means mostly below about 27%
Target sequence (Q96LD8 whole entry, looked up): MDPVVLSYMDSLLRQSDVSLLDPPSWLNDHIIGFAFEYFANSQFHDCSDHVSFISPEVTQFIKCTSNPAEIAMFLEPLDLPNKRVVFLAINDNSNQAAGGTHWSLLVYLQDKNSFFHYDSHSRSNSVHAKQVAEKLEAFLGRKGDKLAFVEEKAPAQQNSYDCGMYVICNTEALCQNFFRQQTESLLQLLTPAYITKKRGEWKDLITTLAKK
PPC-1+TRAIL kill: compounds killing PPC-1 cancer cells with TRAIL present, primary screen, TRAIL potentiator project, ATPLite luminescence, uHTS; PPC-1 cells + TRAIL, ATPLite viability luminescence; cell killing (% activity), % at 4 µM or 5 µM; AID 1443, 2008; 0.41% of 220,000 active;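 active means cell killing above 50% in the first pass at 4 µM, then a duplicate retest at 5 µM averaging 50% or more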
SENP6 inh: SENP6 protease inhibitors, primary screen, biochemical, luminescence, uHTS | Sentrin-specific protease 6 (Homo sapiens), Q9GZR1 | Recombinant SENP6 catalytic domain, aminoluciferin luminescence | inhibition, % at 10 µM | 1.8% of 330,000 active;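 active means inhibition above about 50% at the single tested dose, limit read from the data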
SENP7 inh: SENP7 protease inhibitors, primary screen, biochemical, luminescence, uHTS; 1.5% of 330,000 active; recombinant SENP7, Z-RLRGG-aminoluciferin luminescence, 40 min; inhibition, % at 5 µM; Sentrin-specific protease 7 (Homo sapiens), Q9BQF6;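 active means inhibition above about 50% at the single test dose, limit read from the data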
SENP8 block-2: SENP8 protease inhibitors, primary screen, biochemical, luminescence. Sentrin-specific protease 8 (Homo sapiens), Q96LD8. purified SENP8, Z-RLRGG-aminoluciferin cleavage. inhibition, % at 10 µM. 1.2% of 330,000 active; in the data active means inhibition above about 50%
TRAIL sens C8: viability loss with TRAIL in NB7+C8 cells, primary screen, TRAIL sensitizer project, cell-based, ATPlite luminescence | inhibition (viability loss, TRAIL sensitization), % at 10 µM | 1% of 360,000 active;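 active means compounds causing at least 50% loss of cell viability in the single-dose screen, relative to plate controls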
SENP8 conf: SENP8 protease inhibitors, retest, confirmation, biochemical, luminescence, single concentration. shares compounds with SENP7 inh. Recombinant SENP8, Z-RLRGG-aminoluciferin luminescence, 60 min. inhibition, % at 12.5 µM. 40% of 6,200 active;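 active means mean inhibition across replicates above about 50%, limit read from the data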
SENP6 confirm: SENP6 protease inhibitors, confirmation, biochemical, luminescence, single concentration | shares compounds with SENP7 inh | recombinant SENP6, Z-RLRGG-aminoluciferin luminescence | inhibition, % at 12.5 µM | 58% of 6,200 active | AID 488915, 2010
SENP7 conf: SENP7 protease inhibitors, retest, confirmation, biochemical, luminescence, single concentration; AID 488917, 2010; shares compounds with SENP7 inh; 69% of 6,200 active; recombinant SENP7, Z-RLRGG-aminoluciferin luminescence, 40 min; inhibition, % at 12.5 µM
Casp3 SENP sel: caspase-3 protease inhibitors, confirmation, selectivity assay for SENP inhibitor project, biochemical, single concentration; shares compounds with SENP7 inh; purified caspase-3, Z-DEVD-aminoluciferin luminescence, 60 min; inhibition, % at 12.5 µM; 60% of 6,200 active; AID 488918, 2010;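 active means mean inhibition above about 50%, limit read from the data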
Target sequence (P42574 28-227 limits assumed): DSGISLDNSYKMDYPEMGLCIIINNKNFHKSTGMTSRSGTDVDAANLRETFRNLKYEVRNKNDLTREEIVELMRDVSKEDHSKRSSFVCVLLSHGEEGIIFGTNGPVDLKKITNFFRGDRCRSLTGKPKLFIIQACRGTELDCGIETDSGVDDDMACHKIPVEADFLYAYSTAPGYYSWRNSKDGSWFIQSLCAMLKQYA
SENP luc ctr: luminescence interference (SENP counter-screen); Pre-incubated SENP8/Z-RLRGG-aminoluciferin, luciferase luminescence interference; 39% of 6,200 active; shares compounds with SENP7 inh; inhibition, % at 12.5 µM; AID 488919;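 active means mean inhibition above about 50% when retested at one dose, limit read from the data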
Of the large screens only hits and unclear results are named; the others gave an inactive call (follow-up assays come after a bar, where shown). Shown are actives, neighbours in structure and some others; about 3% of the full set was active somewhere.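 How the source made its calls, unless noted: active means mean inhibition above about 50% in the one-dose retest (limit read from the data); inactive means the rest.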

COc1ccc(CCn2nc(C)c([N+](=O)[O-])c2C)cc1	SENP6 inh 70.6, SENP7 inh 58.8 (no result: PPC-1+TRAIL kill) | SENP8 conf 57.0 | SENP6 confirm 52.8 | SENP7 conf 81.5 | Casp3 SENP sel 79.0 | SENP luc ctr 62.0
O=C(COc1ccc(Cl)cc1Cl)Nc1cccc(-c2ccc(N3CCOCC3)nn2)c1	SENP7 inh 75.7 (no result: PPC-1+TRAIL kill) | SENP8 conf inactive | SENP6 confirm inactive | SENP7 conf inactive | Casp3 SENP sel inactive | SENP luc ctr inactive
O=C(O)/C=C/C(=O)Nc1ccc2c(c1)C(=O)c1ccccc1C2=O	SENP6 inh 77.8, SENP7 inh 52.8 | SENP8 conf 73.4 | SENP6 confirm 67.4 | SENP7 conf 84.6 | Casp3 SENP sel inactive | SENP luc ctr 79.4
O=[N+]([O-])c1ccc(/C=C/c2ccc3cccc(O)c3n2)cc1	SENP7 inh 53.1 (no result: PPC-1+TRAIL kill) | SENP8 conf inactive | SENP6 confirm inactive | SENP7 conf inactive | Casp3 SENP sel inactive | SENP luc ctr inactive
Cc1cc(-c2csc(Nc3ccccn3)n2)ccc1F	SENP6 inh 75.5, SENP7 inh 67.3, SENP8 block-2 58.9 (no result: PPC-1+TRAIL kill) | SENP8 conf inactive | SENP6 confirm 75.6 | SENP7 conf 91.9 | Casp3 SENP sel inactive | SENP luc ctr inactive
O=C(COC(=O)c1ccccc1[N+](=O)[O-])c1ccc(C2CCCCC2)cc1	SENP6 inh 89.5, SENP7 inh 97.5, SENP8 block-2 88.8 | SENP8 conf inactive | SENP6 confirm 77.1 | SENP7 conf 51.8 | Casp3 SENP sel 79.0 | SENP luc ctr inactive
CC(=O)CSc1ncnc2nc[nH]c12	none
CCCC#Cc1ccc2c(c1)COc1c3ccccc3nn1-2	SENP6 inh 92, SENP7 inh 73, SENP8 block-2 89 (no result: PPC-1+TRAIL kill) | SENP8 conf 53 | SENP6 confirm 70 | SENP7 conf 90 | Casp3 SENP sel 86 | SENP luc ctr inactive
Cc1ccc(S(=O)(=O)N2CCC(C(=O)NCCc3ccccc3)CC2)cc1	none
O=C(CCCN1C(=O)/C(=C/c2ccccc2)SC1=S)Nc1ccc(C(=O)O)c(O)c1	SENP6 inh 79, SENP8 block-2 73 (no result: PPC-1+TRAIL kill) | SENP8 conf 73 | SENP6 confirm 72 | SENP7 conf 84 | Casp3 SENP sel inactive | SENP luc ctr 76
CCOC(=O)c1c(NC(=O)c2c(C(=O)O)cccc2[N+](=O)[O-])sc2c1CCCC2	none (no result: PPC-1+TRAIL kill)
COc1cc(CCC(=O)N2CCN(c3ccc([N+](=O)[O-])cc3)CC2)cc(OC)c1OC	none (no result: PPC-1+TRAIL kill)
COc1ccc(C(=O)Nc2ccc3ccccc3c2)cc1	SENP6 inh 88, SENP7 inh 96, SENP8 block-2 86, TRAIL sens C8 69 (no result: PPC-1+TRAIL kill) | SENP8 conf inactive | SENP6 confirm 84 | SENP7 conf 100 | Casp3 SENP sel 80 | SENP luc ctr inactive
Cc1cc(C)cc(NC(=S)Nc2cccc3ccccc23)c1	SENP6 inh 71, SENP8 block-2 59 (no result: PPC-1+TRAIL kill) | SENP8 conf inactive | SENP6 confirm inactive | SENP7 conf inactive | Casp3 SENP sel inactive | SENP luc ctr inactive
CCOc1ccc(OCCCC(=O)ON=C(N)c2ccccc2C)cc1	none (no result: PPC-1+TRAIL kill)
Clc1ccc(CSc2nnc(-c3ccc4c(c3)OCO4)o2)cc1	none
COc1ccc(OC)c(C(=O)COC(=O)c2[nH]c(C)c(C(C)=O)c2C)c1	none (no result: PPC-1+TRAIL kill)
Fc1ccccc1/C=C/c1ccc2ccccc2n1	SENP7 inh 100, SENP8 block-2 96, TRAIL sens C8 77 | SENP8 conf 100 | SENP6 confirm 101 | SENP7 conf 104 | Casp3 SENP sel 99 | SENP luc ctr 99
Clc1ccc(SCc2cn3ccsc3n2)cc1	none
c1ccc(Cc2ccc(OCCn3cncn3)cc2)cc1	none
O=C(NCc1ccccn1)c1cc(S(=O)(=O)N2CCCCC2)ccc1Cl	none (no result: PPC-1+TRAIL kill)
COc1ccc(C(=O)Nc2cc(OC)nc(OC)n2)cc1	SENP6 inh 87, SENP7 inh 83, SENP8 block-2 74 | SENP8 conf 83 | SENP6 confirm 83 | SENP7 conf 97 | Casp3 SENP sel 92 | SENP luc ctr 84
CC(=O)Nc1cccc(-c2csc(Nc3ccc(C)cn3)n2)c1	SENP6 inh 68.9, SENP7 inh 58.2, TRAIL sens C8 64.0 | SENP8 conf 66.1 | SENP6 confirm 64.3 | SENP7 conf 87.3 | Casp3 SENP sel inactive | SENP luc ctr inactive
Cc1nc(NC(=O)c2ccc3c(c2)OCO3)ccc1Br	SENP6 inh 81, SENP7 inh 77, SENP8 block-2 74 | SENP8 conf inactive | SENP6 confirm 72 | SENP7 conf 89 | Casp3 SENP sel 73 | SENP luc ctr inactive
Cc1ccc(OCc2ccc(C(=O)O)o2)cc1C	SENP6 inh 88, SENP7 inh 82, SENP8 block-2 84 (no result: PPC-1+TRAIL kill) | SENP8 conf inactive | SENP6 confirm 93 | SENP7 conf 101 | Casp3 SENP sel inactive | SENP luc ctr 93
COc1ccc(C2C(=O)c3ccccc3C2=O)cc1	SENP6 inh 57, SENP8 block-2 62 | SENP8 conf inactive | SENP6 confirm 67 | SENP7 conf 91 | Casp3 SENP sel 84 | SENP luc ctr 62
CCOC(=O)C(C#N)=CN1CCNc2ccccc21	none (no result: PPC-1+TRAIL kill, SENP6 inh, SENP7 inh, SENP8 block-2)
CCCC(=O)c1cc(F)c(N2CCN(S(=O)(=O)c3ccccc3)CC2)cc1C	none
O=C(O)c1ccccc1COc1ccccc1Cl	none
CCCCCCCCN1C(=O)[C@H](CC(=O)NCCC(C)C)C[C@@]2(C(=O)OCC)CCC=C12	none (no result: PPC-1+TRAIL kill, SENP6 inh, SENP7 inh, SENP8 block-2)
CN(C)C(CNC(=O)c1cccc(S(=O)(=O)NCc2ccccc2)c1)c1ccccc1 (stereo unspecified)	none (no result: PPC-1+TRAIL kill)
COCCN(C(=O)c1oc2ccccc2c1COC)c1c(N)n(CC(C)C)c(=O)[nH]c1=O	none (no result: PPC-1+TRAIL kill)
N/C(=N\OC(=O)c1ccc(Cl)c([N+](=O)[O-])c1)c1ccccn1	none
